# The panel holds about 83,000 compounds, 20% with a hit somewhere; the sample as a whole holds those more often.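 Method: cells in 96-well plates; compound added at one concentration; 48 h incubation; percent growth measured; values under 10 scored active.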 Activity calls are given as the source filed them.
# Tested on: OVCAR-5 ovarian
# Assay: NCI-60 one-dose screen, 48 h (100 = growth as untreated, 0 = no growth, -100 = all killed)
# Settings: 10 µM unless noted
# Procedure: Growth inhibition of the OVCAR-5 human tumor cell line is measured as a screen for anti-cancer activity. Cells are grown in 96 well plates and exposed to the test compound for 48 hours. Compounds are tested at a single concentration, which is 10^-5 M for most compounds. The reported endpoint is percent growth (GI% or GIPRCNT), where numbers from 0 - 100% represent growth inhibition, and numbers from -100% - 0 represent cell death. For example, a value of 40 represents 60% growth inhibition. A value of 0 means no net growth occurred over the course of the experiment. A value of -40 indicates 40% of cells at the beginning of the experiment died by the end of the experiment. A value of -100 means all cells are dead at the end of the experiment.
# NCI-60 Human Tumor Cell Lines Screen was performed using the standard one-dose NCI protocol, which is described in more detail at https://dtp.cancer.gov/discovery_development/nci-60/default.htm.
# Compounds with GIPRCNT values below 10 were considered active. Activity score was based on GIPRCNT using the following formula: […]
# Score is 0 for GIPRCNT values of 100 or above, 50 for GIPRCNT values of 0, and 100 for GIPRCNT values of -100.
row,Compound,growth
1,NC(=S)NNC1CCCCC1,102% (inactive)
2,CCN(CC)C(=O)C1CCN(C(=O)c2ccccc2)CC1,108% (inactive)
3,C#CC(=O)/C=C/CCCCCCC#CC(=O)CCC(=O)C#CCCCCCC/C=C/C(=O)C#C,57.7% (inactive)
4,COc1ccc(C(=O)Cn2cnc3c(Nc4cc(C(=O)Nc5ccc(N6CCN(CCO)CC6)cc5)ccc4C)ncnc32)cc1,104% (inactive)
5,COc1ccc(C(=O)NC(=O)Nc2ccc3c(c2)NC(=O)/C3=C\c2[nH]c(C)c(CCC(=O)O)c2C)c(F)c1,64.4% (inactive)
6,O=C1c2ccccc2OC=C(c2ccccc2)N1CCCCNc1ccc(F)cc1,95.7% (inactive)
7,CC(C)(C)OC(=O)NCc1cccc(N=C=S)c1,65.2% (inactive)
8,CCc1cccc(-c2ccccc2)c1,104% (inactive)
9,CCOC(=O)c1[nH]c(-c2ccc(Cl)cc2)cc1-c1cccnc1,47.3% (inactive)
10,O=C(NOC1OC(CO)C(O)C(O)C1O)Nc1ccccc1 (stereo not given),100% (inactive)
11,Nc1ncc(-c2ccc3ncnc(Nc4cncc(Cl)c4)c3c2)cn1,52% (inactive)
12,Nc1nc(Cl)cc(NCCCCNc2cc(Cl)nc(N)n2)n1,94.9% (inactive)
13,COc1cc(NC(=O)C#Cc2ccccc2)c(OC)cc1Cl,79.4% (inactive)
14,C=C1C(=O)O[C@H]2[C@H]1CC/C(COC(=O)c1cc(OC)c(OC)c(OC)c1)=C\CC[C@@]1(C)O[C@@H]21,-12.4% (active)
15,CN(C)c1ncc(C#Cc2c(F)cccc2F)c2ccccc12,99.8% (inactive)
16,COc1ccc(/C(Cl)=N/N=C(\Cl)c2cc(OC)c(OC)c(OC)c2)cc1OC(C)=O,107% (inactive)
17,CCOc1ccc(NC(=O)Nc2cc(C(C)C)ccc2C)cc1,57.7% (inactive)
18,CC(=O)c1ccc2c(c1)C1C=CCC1[C@H](c1cc3c(cc1Br)OCO3)N2 (stereo not given in full),34.7% (inactive)
19,CCN(CC)CCNCC(O)Cc1ccc(OC)cc1 (stereo not given),113% (inactive)
20,c1ccc(-c2nc3sc(C(c4ccccc4)c4ccccc4)nn3c2-c2ccccc2)cc1,103% (inactive)

row,Compound,growth
1,COc1cccc(C2CC(c3cc(OC)c(OC)c(OC)c3)=NN2)c1 (stereo not given),98.8% (inactive)
2,O=C(O)c1cn(C2CC2)c2cc(N3CCN(C(=O)CSc4nc(NS(=O)(=O)c5ccccc5)cc(=O)[nH]4)CC3)c(F)cc2c1=O,112% (inactive)
3,COc1ccc(Cl)cc1NC(=O)c1cc2c(n1C)-c1nc(NC(=O)C(C)(C)C)sc1CC2,104% (inactive)
4,COc1cc2ncnc(Oc3ccc(NC(=O)Nc4ccc(CN5CCOCC5)c(C(F)(F)F)c4)c4ccccc34)c2cc1OC,50.1% (inactive)
5,COc1ccc(-c2cnc(-c3ccc(F)cc3)[nH]2)cc1,116% (inactive)
6,COc1ccc(-c2nnc(SCC(=O)Nc3ccc(C(=O)/C=C/c4ccccc4)cc3)o2)cc1OC,106% (inactive)
7,OCCOCC(F)(F)F,96% (inactive)
8,O=C1c2ccccc2C(=O)c2c(NCCN=Cc3c(O)ccc4ccccc34)cccc21,112% (inactive)
9,Nc1ncnc2c1c(-c1ccc(Oc3ccccc3)cc1)nn2C[C@H]1SSC[C@@H]1O,82.1% (inactive)
10,O=C1CCC(=O)N1C1CCCCC1,109% (inactive)
11,CCCC(=O)Oc1ccc(/C(=C(\C)c2ccc(OC)cc2)c2ccc(OCCN3CCCCC3)cc2)cc1,86.4% (inactive)
12,O=C(Nc1ccccc1Cl)c1c[nH]c(=O)c(-c2ccc(N3CCCOC4(CC4)C3)cc2)c1,87% (inactive)
13,COc1ccc(-c2cc3ccc(N(C)C)cc3nc2N)c(F)c1,69.6% (inactive)
14,O=C1CCC(c2c(O)cc(O)c3c(=O)c(O)c(-c4ccc(O)c(O)c4)oc23)N1 (stereo not given),104% (inactive)
15,O=C(NCCNc1nccc(-c2c(-c3cccc(O)c3)nc3sccn23)n1)c1cccc(C(F)(F)F)c1,113% (inactive)
16,S=c1n(CNc2ccc(Cl)nn2)nc(-c2cc(Cl)cc(Cl)c2Cl)n1/N=C/c1ccc(Cl)cc1,100% (inactive)
17,COc1cc(Nc2ncccc2C(=O)Nc2nc3ccc(F)cc3s2)cc(OC)c1OC,105% (inactive)
18,Cc1cc(NC(=O)c2cccc(C(F)(F)F)c2)ccc1-n1ccc2c(NC(=O)c3ccccc3)nccc21,98.3% (inactive)
19,CCN(CC)CCC(C(=O)O)(c1ccccc1)c1ccccc1,106% (inactive)
20,CNC(=O)NN,82.5% (inactive)

# — PubChem BioAssay (NCI)
